The campaign covered roughly 2,100 compounds. About 1,100 (52%) were called active. Not shown: some 29% with an inconclusive outcome. Calls come from the whole dose curve; as a rule, active = well fitted inhibition curve with a large enough effect; inconclusive = small, poorly fitted or top-dose-only effect; inactive = no such curve, though single readings can be large or run the other way. So high a share suggests a set chosen from earlier hits. The list shows a part of the results.
target: DNA dC->dU-editing enzyme APOBEC-3F (Homo sapiens) (UniProt Q8IUX4); experiment: qHTS for inhibitors of Vif-A3F interactions: Cherry picks counterscreen; conditions: HeLa A3F-eYFP/Vif cells, eYFP fluorescence, 24 h; series mostly up to 46.1 µM; note: nearly all actives have a fitted effect of over 65% in size
In short: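 Rescue of Vif-driven A3F-eYFP degradation read as cellular eYFP fluorescence after 24 h compound exposure (several concentrations) in stable HeLa cells; MG132 (2 mM stock) as positive control.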
Potency is the fitted concentration of half-maximal effect.

Chain of DNA dC->dU-editing enzyme APOBEC-3F (Homo sapiens) (Q8IUX4 whole entry, looked up): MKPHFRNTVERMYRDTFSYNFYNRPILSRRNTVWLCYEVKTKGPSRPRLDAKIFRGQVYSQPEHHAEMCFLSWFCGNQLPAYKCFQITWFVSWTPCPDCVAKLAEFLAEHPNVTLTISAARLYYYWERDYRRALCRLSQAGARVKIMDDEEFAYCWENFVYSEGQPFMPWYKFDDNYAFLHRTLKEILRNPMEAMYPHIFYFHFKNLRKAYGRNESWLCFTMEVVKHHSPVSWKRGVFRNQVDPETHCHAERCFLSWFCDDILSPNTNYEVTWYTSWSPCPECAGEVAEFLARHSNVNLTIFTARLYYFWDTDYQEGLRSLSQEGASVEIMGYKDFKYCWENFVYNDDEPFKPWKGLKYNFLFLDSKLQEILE

Row | SMILES | Potency
1 | Cn1ncc(N=Cc2c(O)ccc3ccccc23)c1C(=O)Nc1cccc(Cl)c1 | 14.6 µM (active)
2 | CCCC(=O)NC1=C(Cl)C(=O)c2ccccc2C1=O | inactive
3 | O=C(NCc1cc(C(F)(F)F)ccc1Cl)c1cccc2c1C(=O)c1ccc(N3CCC(Cc4ccccc4)CC3)cc1S2(=O)=O | 14 µM (active)
4 | Cn1cccc1/C=C1\SC(=Nc2ccc(O)cc2)NC1=O | 6.27 µM (active)
5 | CN(C)c1ccc(/C=C/c2ccnc3c(Cl)cccc23)cc1 | 9.2 µM (active)
6 | CCOC(=O)/C=c1\s/c(=C\c2ccccc2C)c(=O)n1CC(=O)NCc1ccc2c(c1)OCO2 | 14 µM (active)
7 | CCOC(=O)c1ccc(Nc2nc3ccccc3nc2NS(=O)(=O)c2ccc(Cl)cc2)cc1 | 14.6 µM (active)
8 | CCCN(C(=O)CSc1n[nH]c(-c2ccc(OC)cc2)n1)c1c(N)n(Cc2ccccc2)c(=O)[nH]c1=O | inactive
9 | Cn1nnnc1SCCNCc1cc(Br)ccc1OCc1ccccc1Cl | inactive
10 | Cc1cccc2cc(C#N)c(SCC(=O)N3CC(=O)Nc4ccccc43)nc12 | 7.9 µM (active)
11 | O=[N+]([O-])c1ccc(N=Nc2ccc(O)c3ccccc23)cc1 | inactive
12 | CN(C)C=Nc1c(Br)cc(Br)c2nonc12 | 9.2 µM (active)
13 | COc1cc(/C=C(/C#N)c2nc3ccccc3[nH]2)ccc1OCC(=O)Nc1ccccc1C(C)C | 13 µM (active)
14 | CN1/C(=C\C=C(/C#N)C(=O)Nc2ccccc2F)C(C)(C)c2ccccc21 | 16.4 µM (active)
15 | COc1cnc(-c2ccccn2)nc1Oc1ccc(F)cc1F | inactive
16 | O=C(C[n+]1cccc2cc(Cl)ccc21)c1ccc2ccccc2c1 | 20.6 µM (active)
17 | Cc1cc(N/N=C/c2ccc([N+](=O)[O-])o2)nc2ccccc12 | 20.6 µM (active)
18 | Cc1[nH]c2ccccc2c1/C=C/c1cc[n+](C)cc1 | 6.27 µM (active)
19 | CCN1C(=S)SC(=O)C1=C1C=C(C)N(Cc2ccco2)C(C)=C1 | 15.8 µM (active)
20 | CCCCOc1ccc(-c2nnn(CC(=O)NCc3ccco3)n2)cc1 | 6.27 µM (active)
21 | CCOC(=O)c1cc(-c2ccccc2C)n(CC2CC(c3ccc(OC)cc3)=NO2)n1 (stereo not given) | inactive
22 | CC(NC(=O)/C(C#N)=C/c1ccc([N+](=O)[O-])o1)c1ccccc1 (stereo not given) | 18.4 µM (active)
23 | C=C(/C=C/c1ccc(N(C)C)cc1)c1nc2ccccc2s1 | 18.4 µM (active)
24 | CCOCCC(=O)Nc1ccc2c(c1)c(=O)n(C)n2C/C=C/c1ccccc1 | 15.8 µM (active)
25 | Nc1[nH]c2cc([N+](=O)[O-])ccc2c1-c1ccccn1 | 20.6 µM (active)
